From PubChem BioAssay (NCI) come the findings set out here.

This is part of a sample that, as a whole, favours compounds with a hit. Of some 83,000 tested, about 20% had one in any assay.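 In brief: 96-well plates, 48 h treatment, single concentration, percent growth endpoint.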 Calls of active or inactive are those of the source. How the source made its calls: active means growth percent below 10; inactive means the rest.

The first assay concerns TK-10 renal. The assay is described as follows: NCI-60 one-dose screen, 48 h (100 = growth as untreated, 0 = no growth, -100 = all killed). To be noted: 10 µM unless noted.
With `O=C(c1ccccc1)C1OC1c1ccc([N+](=O)[O-])cc1` (stereo not drawn), the growth was 50% (inactive).

Consider `Nc1cccc(Cl)c1N`, for which the growth was 93% (inactive).

Turning to `CCN(CC)CCOc1ccc(Cl)c(C)c1`, the growth was 116% (inactive).

Regarding `COC(=O)C(Sc1ccc(Cl)cc1)C1SC(=S)N(Cc2ccccc2)C1=O` (stereo not drawn), the growth was 115% (inactive).

As to `CC(=O)Nc1scc[n+]1Cc1ccccc1`, the growth is 113% (inactive).

As to `CCCCN(CCCC)C(=N)c1ccnc2ccccc12`, the growth is 105% (inactive).

In the case of `O=C(Oc1ccccc1[N+](=O)[O-])C1CCCN1C(=O)OCc1ccccc1` (stereo not drawn), the growth was 112% (inactive).

Take `CCN(CC)c1ccc(CNc2ccnc3ccccc23)cc1`: the growth was 60% (inactive).

Consider `CC1=C(C#N)C(=O)NC(C)C1` (stereo not drawn), for which the growth was 106% (inactive).

As to `CC1CCC(C)N(C)C1` (stereo not drawn), the growth was 102% (inactive).

`COC(=O)c1cccc2c1N(C)c1c(cccc1C(=O)OC)CC2`: the growth is 121% (inactive).

As to `COc1cc(-c2nn(-c3cccc(NC(=O)c4ccc(Cl)c(C(F)(F)F)c4)c3)cc2-c2ccncc2)ccc1Cl`, the growth was 69.5% (inactive).

For the compound `CN(C)c1cccc2c(S(=O)(=O)/N=C(\N)Nc3nc4ccccc4s3)cccc12`, the growth is 91.4% (inactive).

`Nc1cc2c(cc1C(=O)c1cccc(F)c1)OCCO2`: the growth was 94% (inactive).

Regarding `O=C(Nc1ccc(NCCN2CCOCC2)nc1)c1ccc([N+](=O)[O-])cc1`, the growth is 114% (inactive).

As for `COP(=O)(OC)/C(=N\NS(=O)(=O)c1ccc(C)cc1)c1ccccc1`, the growth is 88% (inactive).

For `CC(=O)Nc1ccc(/C=C/C(=O)c2ccccc2)cc1`, the growth was 110% (inactive).

`COc1ccc(CCNC2=CC(=O)CCC2)cc1OC`: the growth is 115% (inactive).

As to `CCCCCCCCCCCCNC(=O)[C@H]1CSC(c2cc3ccccc3s2)N1` (stereo partly drawn), the growth was -78.7% (active).

In the case of `COc1cc(Nc2ncccc2C(=O)NCc2cn(Cc3cccc(Oc4ccccc4)c3)nn2)cc(OC)c1`, the growth is 70.4% (inactive).

With `Cc1ccc(Cc2c(C=O)nc(N)[nH]c2=O)c2ccccc12`, the growth is 112% (inactive).

Take `COc1cc(/C=C/C(=O)c2cccc(-n3cc(-c4cc(OC)c(OC)c(OC)c4)[nH]c3=O)c2)cc(OC)c1OC`: the growth was 27.8% (inactive).

Consider `CCCCCCCCCCCCNC(=O)[C@H]1CSC(c2ccsc2)N1` (stereo partly drawn), for which the growth was -91.6% (active).

`O=c1[nH]c(NCc2ccccc2)nc2nc(Nc3ccc(NC(=S)Nc4ccccc4)cc3)nc(-c3ccc(O)cc3O)c12`: the growth was 134% (inactive).

Regarding `CCC(C)/C(=C\C#N)NCCCN/C(=C/C#N)C(C)CC` (stereo not drawn), the growth was 119% (inactive).

Turning to `Oc1ccccc1/C=N/NC(=S)NC1CC2C=CC1C2` (stereo not drawn), the growth is 103% (inactive).

Turning to `COc1ccc(OC)c(C2OC(c3ccc4ccccc4c3O)=NN2C(C)=O)c1` (stereo not drawn), the growth was 80.7% (inactive).

For the compound `CN1CCN(Cc2ccc(NC(=O)c3cncc(C#Cc4cnc(N)c5cnccc45)c3)cc2C(F)(F)F)CC1`, the growth was 12.8% (inactive).

In the case of `COC(OC)c1ccccc1`, the growth was 117% (inactive).

On to `CC(C)CSc1nc(NN)c(C#N)c(-c2ccc(F)cc2)n1`, for which the growth was 92.1% (inactive).

`COc1cc2c(cc1OCCCN1CCN(CCCn3c4ccccc4c4ccccc43)CC1)N=C[C@@H]1CCCN1C2=O`: the growth is -79.6% (active).

`O=C(Nc1ccncc1)C(=O)c1cn(S(=O)(=O)c2ccc(Oc3ccccc3)cc2)c2ccccc12`: the growth was 102% (inactive).

With `COc1ccc(-c2ccc(C)n2-c2ccc(-c3nc4cc(Cl)ccc4s3)cc2)cc1`, the growth is 81.6% (inactive).

`CC1(C)C(=O)/C(=C\c2ccc(C(F)(F)F)cc2)C[C@]2(C)[C@H]3CC[C@@H]4[C@H]5[C@H](C(=O)/C=C/c6ccc(C(F)(F)F)cc6)CC[C@]5(CO)CC[C@@]4(C)[C@]3(C)CC[C@@H]12`: the growth is 126% (inactive).

Turning to `O=C(NCc1cn(Cc2cccc(Oc3ccccc3)c2)nn1)c1cccnc1Nc1ccc(F)cc1`, the growth was 83.8% (inactive).

As for `Cc1ccc(-c2cc3nc(C(Cl)Cl)nc(-c4ccccc4C)n3n2)cc1`, the growth is 54.8% (inactive).

`COc1ccc(S(=O)(=O)n2cc(C(=O)C(=O)Nc3ccncc3)c3ccccc32)cc1F`: the growth was 102% (inactive).

For the compound `CCOC(=O)C1=C(C)NC(C)=C(C(=O)OCC)C1(C)C`, the growth is 109% (inactive).

Regarding `O=c1[nH]c(Nc2ccc(S(=O)(=O)O)cc2)nc2nc(Nc3ccc(NC(=S)Nc4ccccc4)cc3)nc(-c3ccc(O)cc3O)c12`, the growth is 156% (inactive).

Another assay relates to ACHN renal. The assay is described as above. To be noted: 10 µM unless noted.
As for `O=C(c1ccccc1)C1OC1c1ccc([N+](=O)[O-])cc1` (stereo not drawn), the growth is 75.3% (inactive).

Turning to `Nc1cccc(Cl)c1N`, the growth was 90.4% (inactive).

As for `CCN(CC)CCOc1ccc(Cl)c(C)c1`, the growth was 104% (inactive).

Take `COC(=O)C(Sc1ccc(Cl)cc1)C1SC(=S)N(Cc2ccccc2)C1=O` (stereo not drawn): the growth was 97.6% (inactive).

Turning to `CC(=O)Nc1scc[n+]1Cc1ccccc1`, the growth was 107% (inactive).

For `CCCCN(CCCC)C(=N)c1ccnc2ccccc12`, the growth was 109% (inactive).

`O=C(Oc1ccccc1[N+](=O)[O-])C1CCCN1C(=O)OCc1ccccc1` (stereo not drawn): the growth was 105% (inactive).

As to `CCN(CC)c1ccc(CNc2ccnc3ccccc23)cc1`, the growth was 75.8% (inactive).

`CC1=C(C#N)C(=O)NC(C)C1` (stereo not drawn): the growth is 102% (inactive).

For the compound `CC1CCC(C)N(C)C1` (stereo not drawn), the growth was 105% (inactive).

Regarding `COC(=O)c1cccc2c1N(C)c1c(cccc1C(=O)OC)CC2`, the growth was 104% (inactive).

In the case of `COc1cc(-c2nn(-c3cccc(NC(=O)c4ccc(Cl)c(C(F)(F)F)c4)c3)cc2-c2ccncc2)ccc1Cl`, the growth is 39.1% (inactive).

Turning to `CN(C)c1cccc2c(S(=O)(=O)/N=C(\N)Nc3nc4ccccc4s3)cccc12`, the growth was 84.2% (inactive).

Turning to `Nc1cc2c(cc1C(=O)c1cccc(F)c1)OCCO2`, the growth is 105% (inactive).

On to `O=C(Nc1ccc(NCCN2CCOCC2)nc1)c1ccc([N+](=O)[O-])cc1`, for which the growth was 109% (inactive).

Regarding `COP(=O)(OC)/C(=N\NS(=O)(=O)c1ccc(C)cc1)c1ccccc1`, the growth was 101% (inactive).

`CC(=O)Nc1ccc(/C=C/C(=O)c2ccccc2)cc1`: the growth was 95.3% (inactive).

Consider `COc1ccc(CCNC2=CC(=O)CCC2)cc1OC`, for which the growth was 110% (inactive).

As to `CCCCCCCCCCCCNC(=O)[C@H]1CSC(c2cc3ccccc3s2)N1` (stereo partly drawn), the growth was 17.5% (inactive).

Consider `COc1cc(Nc2ncccc2C(=O)NCc2cn(Cc3cccc(Oc4ccccc4)c3)nn2)cc(OC)c1`, for which the growth was 53.6% (inactive).

In the case of `Cc1ccc(Cc2c(C=O)nc(N)[nH]c2=O)c2ccccc12`, the growth was 107% (inactive).

As to `COc1cc(/C=C/C(=O)c2cccc(-n3cc(-c4cc(OC)c(OC)c(OC)c4)[nH]c3=O)c2)cc(OC)c1OC`, the growth is -57.6% (active).

Consider `CCCCCCCCCCCCNC(=O)[C@H]1CSC(c2ccsc2)N1` (stereo partly drawn), for which the growth is -68.7% (active).

Take `O=c1[nH]c(NCc2ccccc2)nc2nc(Nc3ccc(NC(=S)Nc4ccccc4)cc3)nc(-c3ccc(O)cc3O)c12`: the growth was 103% (inactive).

`CCC(C)/C(=C\C#N)NCCCN/C(=C/C#N)C(C)CC` (stereo not drawn): the growth was 97.1% (inactive).

Turning to `Oc1ccccc1/C=N/NC(=S)NC1CC2C=CC1C2` (stereo not drawn), the growth is 73.6% (inactive).

`COc1ccc(OC)c(C2OC(c3ccc4ccccc4c3O)=NN2C(C)=O)c1` (stereo not drawn): the growth was 69.5% (inactive).

Take `CN1CCN(Cc2ccc(NC(=O)c3cncc(C#Cc4cnc(N)c5cnccc45)c3)cc2C(F)(F)F)CC1`: the growth was -9.19% (active).

Regarding `COC(OC)c1ccccc1`, the growth is 102% (inactive).

On to `CC(C)CSc1nc(NN)c(C#N)c(-c2ccc(F)cc2)n1`, for which the growth was 60.6% (inactive).

As for `COc1cc2c(cc1OCCCN1CCN(CCCn3c4ccccc4c4ccccc43)CC1)N=C[C@@H]1CCCN1C2=O`, the growth is -100% (active).

In the case of `O=C(Nc1ccncc1)C(=O)c1cn(S(=O)(=O)c2ccc(Oc3ccccc3)cc2)c2ccccc12`, the growth was 86.3% (inactive).

In the case of `COc1ccc(-c2ccc(C)n2-c2ccc(-c3nc4cc(Cl)ccc4s3)cc2)cc1`, the growth is 108% (inactive).

As for `CC1(C)C(=O)/C(=C\c2ccc(C(F)(F)F)cc2)C[C@]2(C)[C@H]3CC[C@@H]4[C@H]5[C@H](C(=O)/C=C/c6ccc(C(F)(F)F)cc6)CC[C@]5(CO)CC[C@@]4(C)[C@]3(C)CC[C@@H]12`, the growth is 91.9% (inactive).

Consider `O=C(NCc1cn(Cc2cccc(Oc3ccccc3)c2)nn1)c1cccnc1Nc1ccc(F)cc1`, for which the growth was 72.3% (inactive).

On to `Cc1ccc(-c2cc3nc(C(Cl)Cl)nc(-c4ccccc4C)n3n2)cc1`, for which the growth was 49.1% (inactive).

`COc1ccc(S(=O)(=O)n2cc(C(=O)C(=O)Nc3ccncc3)c3ccccc32)cc1F`: the growth was 66.7% (inactive).

Regarding `CCOC(=O)C1=C(C)NC(C)=C(C(=O)OCC)C1(C)C`, the growth was 106% (inactive).

As for `O=c1[nH]c(Nc2ccc(S(=O)(=O)O)cc2)nc2nc(Nc3ccc(NC(=S)Nc4ccccc4)cc3)nc(-c3ccc(O)cc3O)c12`, the growth was 100% (inactive).
